The values that follow come from PubChem BioAssay (EPA / NIEHS).

Experiment [1] can be described thus: TOX21_p53_BLA_p3_viability: Viability Assessment in the Tox21 HCT-116 p53 Agonism Beta-lactamase Assay, Phase 3 (AID 2283593).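 Note: cells exposed to compound for 16 h before reading.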 The procedure, abridged:
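Cellular ATP was quantified by CellTiter-Glo luminescence, read after 30 min at room temperature. Beforehand, HCT116 cells (4000/well) received compound 5 h post-seeding, 217-fold diluted from DMSO, then incubated 16 h at 37C.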

In experiment [2] the target is Cellular tumor antigen p53 (Homo sapiens) (UniProt P04637). As to the kind of experiment: TOX21_p53_BLA_p3_ratio: Tox21 HCT-116 p53 Agonism Beta-lactamase Assay, Ratio, Phase 3 (AID 2283596). The procedure, abridged:
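Cells were seeded at 4000/well, rested 5 h at 37C, then dosed with DMSO compound solutions (217-fold dilution) for 16 h. CCF4-AM substrate was loaded for 2 h at room temperature, and the 460/530 nm emission ratio was fitted for gain of signal versus DMSO.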

The nature of experiment [3]: TOX21_p53_BLA_p4_viability: Viability Assessment in the Tox21 HCT-116 p53 Agonism Beta-lactamase Assay, Phase 4 (AID 2283597).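 Note: hits lower the luminescence signal meaning cytotoxicity.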 The procedure, abridged: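 Cytotoxicity was inferred from loss of CellTiter-Glo luminescence. HCT116 cells had been dosed with compounds after 5 h plating, incubated 16 h at 37C and 5% CO2, and exposed to the CCF4-AM substrate for 2 h.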
In experiment [4] the target is Cellular tumor antigen p53 (Homo sapiens) (UniProt P04637). The experiment is described as follows: TOX21_p53_BLA_p4_ratio: Tox21 HCT-116 p53 Agonism Beta-lactamase Assay, Ratio, Phase 4 (AID 2283601). The procedure, abridged:
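Signal is the blue/green (460nm/530nm) ratio of cleaved versus uncleaved CCF4-AM substrate, read after 2 h substrate loading. Cells were HCT116 carrying the p53-responsive beta-lactamase reporter, dosed 16 h at 37C, 5% CO2; CellTiter-Glo measured in parallel.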

For experiment [5] the target is unchanged. The experiment is described as follows: TOX21_p53_BLA_p5_ratio: Tox21 HCT-116 p53 Agonism Beta-lactamase Assay, Ratio, Phase 5 (AID 2283599). The procedure, abridged:
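Beta-lactamase reporter ratio (blue 460 nm over green 530 nm, 405 nm excitation) after 2 h CCF4-AM loading, in HCT-116 cells exposed 16 h at 37 C to compounds pinned at 217-fold dilution. Increases relative to DMSO baseline scored.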

Experiment [6] can be described thus: TOX21_p53_BLA_p5_viability: Viability Assessment in the Tox21 HCT-116 p53 Agonism Beta-lactamase Assay, Phase 5 (AID 2283600). The method, boiled down: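 Luciferase-coupled ATP quantitation of cells treated for 16 h (37C, 5% CO2) with test chemicals delivered in DMSO via a 217-fold dilution; 4000 cells/well; reagent incubated 30 min at room temperature before luminescence reading.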

SMILES strings stand for the structures. Inconclusive results are not listed. Activity calls are given as the source filed them. Rule for the calls: active = hit-call score of the fitted dose curve at least 0.9, where 1 is the maximum; inconclusive = response in the unintended direction; inactive = score below 0.9. Where a SMILES comes first, the peptide text is derived from it. Bridges are numbered along the chain shown (N, C = ends).

Sequence of Cellular tumor antigen p53 (Homo sapiens) (P04637 whole entry, looked up): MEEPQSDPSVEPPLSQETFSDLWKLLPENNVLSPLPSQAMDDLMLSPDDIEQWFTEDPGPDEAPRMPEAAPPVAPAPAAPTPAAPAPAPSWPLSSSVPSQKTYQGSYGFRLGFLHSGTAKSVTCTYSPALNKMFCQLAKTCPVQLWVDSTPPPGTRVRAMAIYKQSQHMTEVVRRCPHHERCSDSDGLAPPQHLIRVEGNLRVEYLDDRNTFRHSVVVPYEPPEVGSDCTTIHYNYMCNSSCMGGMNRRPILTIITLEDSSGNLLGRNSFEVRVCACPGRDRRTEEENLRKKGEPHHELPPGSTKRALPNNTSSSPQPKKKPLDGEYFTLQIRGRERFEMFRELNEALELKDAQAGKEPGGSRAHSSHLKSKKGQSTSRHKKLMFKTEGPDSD

For `Oc1ccc(CCNCCCCCCNCCc2ccccc2)cc1O`, the call in experiment [1], in experiment [2], in experiment [3] and in experiment [4] was inactive.

For the compound `COC(=O)c1cc(C(=O)OC)cc(S(=O)(=O)O)c1`, the call in experiment [1], in experiment [2], in experiment [5] and in experiment [6] was inactive.

Turning to `NCCCC[C@H](NC(=O)[C@@H]1CCCN1C(=O)[C@@H]1CSSC[C@H](NC(=O)CNC(=O)CNC(=O)CN)C(=O)N[C@@H](Cc2ccc(O)cc2)C(=O)N[C@@H](Cc2ccccc2)C(=O)N[C@@H](CCC(N)=O)C(=O)N[C@@H](CC(N)=O)C(=O)N1)C(=O)NCC(N)=O` (H-GGGCYFQNCPKG-NH2; disulfide 4-9), the compound was classed as inactive in experiment [1], in experiment [2], in experiment [5] and in experiment [6].

As for `Nc1ccc(C(=O)NCC(=O)O)cc1`, the outcome in experiment [1], in experiment [2], in experiment [5], in experiment [6] and in experiment [4] was inactive.

In the case of `CC1CCCCN1CCCOC(=O)c1ccccc1` (configuration not stated), the result in experiment [1], in experiment [2], in experiment [3], in experiment [6] and in experiment [4] was inactive.

Regarding `CCCCOc1ccc(OCCCN2CCOCC2)cc1`, the result in experiment [1], in experiment [2], in experiment [3] and in experiment [4] was inactive.

Turning to `O=C(Cn1c(=O)sc2ccc(Cl)cc21)N1CCN(CCO)CC1`, the outcome in experiment [1], in experiment [2], in experiment [3], in experiment [6] and in experiment [4] was inactive.

`C=C1C(=O)O[C@H]2[C@H]1CC/C(C)=C/CC[C@@]1(C)O[C@@H]21`: the outcome in experiment [1] and in experiment [6] was inactive. The half-maximal activity concentration (AC50) in experiment [2] was 34.3 µM (active); in experiment [3] it was 36.9 µM (active).

For the compound `N[C@H]1CN(c2c(F)cc3c(=O)c(C(=O)O)cn(C4C[C@H]4F)c3c2Cl)CC12CC2` (some centres not stated), the compound was classed as inactive in experiment [1], in experiment [2], in experiment [3], in experiment [6] and in experiment [4].

`O=C(O)c1cc(C(=O)O)cc(C(=O)O)c1`: the compound was classed as inactive in experiment [1], in experiment [2], in experiment [3], in experiment [5] and in experiment [4].

Consider `NCCCC(O)(P(=O)(O)O)P(=O)(O)O`, for which the compound was classed as inactive in experiment [1], in experiment [2], in experiment [5] and in experiment [6].

Consider `BrC(Br)C(Br)Br`, for which the call in experiment [1], in experiment [2], in experiment [5] and in experiment [6] was inactive.

Take `O=S(=O)(O)c1cccc(S(=O)(=O)O)c1`: the outcome in experiment [1], in experiment [2], in experiment [5], in experiment [6] and in experiment [4] was inactive.

Take `CCOC(=O)[C@H](CCc1ccccc1)N[C@@H](C)C(=O)N1Cc2cc(OC)c(OC)cc2C[C@H]1C(=O)O`: the result in experiment [1], in experiment [2], in experiment [3] and in experiment [6] was inactive.

As for `CO[C@H]1O[C@@H]2O[C@@]3(C)CC[C@H]4[C@H](C)CC[C@@H]([C@H]1C)[C@@]24OO3`, the result in experiment [1], in experiment [2], in experiment [5], in experiment [6] and in experiment [4] was inactive.

As for `CC1(C)OC[C@@H](COC(=O)CCc2ccc(OC[C@@H](O)CNCCNC(=O)N3CCOCC3)cc2)O1`, the compound was called inactive in experiment [1], in experiment [2], in experiment [3], in experiment [5] and in experiment [4].

As a reminder, the AC50 is the concentration giving half of the maximal activity seen.
